# Data published in PMC7862700, “An all-to-all approach to the identification of sequence-specific readers for epigenetic DNA modifications on cytosine”.
# Assays:
# Assay in all cases: DAPPL (digital affinity profiling via proximity ligation, sequencing); 10 mM Tris-HCl pH 7.5, 50 mM NaCl, 1 mM DTT, 4% glycerol, room temperature, 30 min; GST-TFs on glutathione beads, 16-mer random dsDNA library, 0.1% formaldehyde crosslink after washing; high values mean tight binding
# FEV = target: T1, FEV (Homo sapiens, UniProt Q99581 1-238); conditions: protein: recombinant; tags: N-terminal GST; dsDNA, one strand shown
# T1 sequence: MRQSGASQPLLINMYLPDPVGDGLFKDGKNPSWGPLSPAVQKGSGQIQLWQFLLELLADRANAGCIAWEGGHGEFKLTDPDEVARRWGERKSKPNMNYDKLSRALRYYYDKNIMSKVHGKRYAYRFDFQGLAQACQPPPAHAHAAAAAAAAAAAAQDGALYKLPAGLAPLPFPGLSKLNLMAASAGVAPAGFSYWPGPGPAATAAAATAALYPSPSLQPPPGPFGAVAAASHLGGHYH
# Procedure, shortened: (§1)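 Human transcription factors fused to GST were expressed in yeast, captured on glutathione beads, given DNA barcodes and pooled with a GST-only negative control. Pools were incubated with 200 nmole of a 16-mer random double-stranded DNA library in Tris/NaCl/DTT/glycerol buffer at room temperature for 30 min. They were then washed, crosslinked with 0.1% formaldehyde, proximity-ligated (BsaI/T4 ligase, 1 h, 37 °C), PCR-amplified and sequenced on an Illumina NextSeq500. Binding signal is each 6-mer's read frequency for a factor divided by its frequency for the GST control.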
# ETV5 = ETV5 (Homo sapiens, UniProt P41161 1-510); conditions: protein: recombinant; tags: N-terminal GST; dsDNA, one strand shown
# Sequence of ETV5 (P41161 whole entry): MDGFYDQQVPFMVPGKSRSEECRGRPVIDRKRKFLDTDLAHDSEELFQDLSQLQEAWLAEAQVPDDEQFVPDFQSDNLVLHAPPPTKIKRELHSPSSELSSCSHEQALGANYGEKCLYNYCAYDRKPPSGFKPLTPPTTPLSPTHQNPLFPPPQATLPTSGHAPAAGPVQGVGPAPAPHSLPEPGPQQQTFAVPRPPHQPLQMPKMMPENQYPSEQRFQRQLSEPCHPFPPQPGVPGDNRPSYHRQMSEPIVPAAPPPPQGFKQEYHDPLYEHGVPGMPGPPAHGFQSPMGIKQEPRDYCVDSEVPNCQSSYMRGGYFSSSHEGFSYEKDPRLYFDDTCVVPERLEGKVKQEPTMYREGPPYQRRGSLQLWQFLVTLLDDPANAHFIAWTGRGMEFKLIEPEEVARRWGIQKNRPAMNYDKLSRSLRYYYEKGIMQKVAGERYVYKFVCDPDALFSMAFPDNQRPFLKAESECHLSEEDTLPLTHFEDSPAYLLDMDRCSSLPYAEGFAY
# Procedure, shortened: as §1
# HSF1 = HSF1 (Homo sapiens, UniProt Q00613 1-529); conditions: protein: recombinant; tags: N-terminal GST; chain copies: 3; dsDNA, one strand shown
# Sequence of HSF1 (Q00613 whole entry): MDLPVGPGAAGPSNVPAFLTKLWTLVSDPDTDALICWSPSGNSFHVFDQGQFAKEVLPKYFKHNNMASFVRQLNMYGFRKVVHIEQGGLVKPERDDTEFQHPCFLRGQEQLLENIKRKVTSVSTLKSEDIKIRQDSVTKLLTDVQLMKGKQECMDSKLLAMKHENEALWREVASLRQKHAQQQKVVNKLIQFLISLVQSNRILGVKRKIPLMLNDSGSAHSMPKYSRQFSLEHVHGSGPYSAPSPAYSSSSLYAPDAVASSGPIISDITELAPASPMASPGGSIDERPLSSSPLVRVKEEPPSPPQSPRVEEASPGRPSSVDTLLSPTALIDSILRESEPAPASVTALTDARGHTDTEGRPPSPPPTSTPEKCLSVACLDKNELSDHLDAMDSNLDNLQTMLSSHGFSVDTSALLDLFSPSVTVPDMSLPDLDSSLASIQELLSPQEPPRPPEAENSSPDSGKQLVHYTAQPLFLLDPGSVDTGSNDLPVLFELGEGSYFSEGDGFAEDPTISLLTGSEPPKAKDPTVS
# Procedure, shortened: as §1
# SPIC = target: T2, SPIC (Homo sapiens, UniProt Q8N5J4 1-248); conditions: protein: recombinant; tags: N-terminal GST; dsDNA, one strand shown
# T2 sequence: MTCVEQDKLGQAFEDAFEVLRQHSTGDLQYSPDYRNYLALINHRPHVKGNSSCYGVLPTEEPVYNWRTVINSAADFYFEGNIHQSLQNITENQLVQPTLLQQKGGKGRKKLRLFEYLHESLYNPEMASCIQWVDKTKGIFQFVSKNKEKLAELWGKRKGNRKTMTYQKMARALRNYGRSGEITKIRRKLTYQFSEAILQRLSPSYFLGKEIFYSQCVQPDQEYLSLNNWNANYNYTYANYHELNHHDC
# Procedure, shortened: as §1
# ELF4 = ELF4 (Homo sapiens, UniProt Q99607 1-663); conditions: protein: recombinant; tags: N-terminal GST; dsDNA, one strand shown
# Sequence of ELF4 (Q99607 whole entry): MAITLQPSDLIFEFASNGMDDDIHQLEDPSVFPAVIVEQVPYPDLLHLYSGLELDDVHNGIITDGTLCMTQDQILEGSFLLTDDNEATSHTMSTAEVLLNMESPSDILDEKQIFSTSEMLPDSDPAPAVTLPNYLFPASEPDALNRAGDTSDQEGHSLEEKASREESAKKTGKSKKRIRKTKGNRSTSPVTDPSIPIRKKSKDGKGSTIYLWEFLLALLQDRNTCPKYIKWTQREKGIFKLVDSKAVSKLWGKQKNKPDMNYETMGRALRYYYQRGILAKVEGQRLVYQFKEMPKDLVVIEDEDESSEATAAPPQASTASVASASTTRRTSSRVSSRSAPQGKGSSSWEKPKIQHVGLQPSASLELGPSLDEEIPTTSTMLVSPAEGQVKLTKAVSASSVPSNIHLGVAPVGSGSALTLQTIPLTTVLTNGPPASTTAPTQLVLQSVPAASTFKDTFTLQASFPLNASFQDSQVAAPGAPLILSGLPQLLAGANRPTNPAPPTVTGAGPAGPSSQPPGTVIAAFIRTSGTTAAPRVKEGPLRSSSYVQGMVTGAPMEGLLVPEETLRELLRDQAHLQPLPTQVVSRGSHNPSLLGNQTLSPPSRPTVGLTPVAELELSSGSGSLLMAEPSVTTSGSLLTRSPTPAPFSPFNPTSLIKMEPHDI
# Procedure, shortened: as §1
# ELK4 = target: T3, ELK4 (Homo sapiens, UniProt P28324-2 1-405); conditions: protein: recombinant; tags: N-terminal GST; dsDNA, one strand shown
# T3 sequence: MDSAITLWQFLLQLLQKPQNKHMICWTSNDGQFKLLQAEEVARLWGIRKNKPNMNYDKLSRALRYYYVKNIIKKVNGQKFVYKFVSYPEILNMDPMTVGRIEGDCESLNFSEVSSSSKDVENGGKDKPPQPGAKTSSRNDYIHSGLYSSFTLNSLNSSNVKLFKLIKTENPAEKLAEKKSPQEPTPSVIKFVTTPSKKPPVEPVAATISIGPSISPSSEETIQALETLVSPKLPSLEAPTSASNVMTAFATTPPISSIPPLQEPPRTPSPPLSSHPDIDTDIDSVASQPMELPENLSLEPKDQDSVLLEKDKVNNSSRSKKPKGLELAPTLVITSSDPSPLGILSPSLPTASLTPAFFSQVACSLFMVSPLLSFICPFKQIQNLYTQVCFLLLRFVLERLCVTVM
# Procedure, shortened: as §1
# ETV2 = target: T4, ETV2 (Homo sapiens, UniProt O00321 1-342); conditions: protein: recombinant; tags: N-terminal GST; dsDNA, one strand shown
# T4 sequence: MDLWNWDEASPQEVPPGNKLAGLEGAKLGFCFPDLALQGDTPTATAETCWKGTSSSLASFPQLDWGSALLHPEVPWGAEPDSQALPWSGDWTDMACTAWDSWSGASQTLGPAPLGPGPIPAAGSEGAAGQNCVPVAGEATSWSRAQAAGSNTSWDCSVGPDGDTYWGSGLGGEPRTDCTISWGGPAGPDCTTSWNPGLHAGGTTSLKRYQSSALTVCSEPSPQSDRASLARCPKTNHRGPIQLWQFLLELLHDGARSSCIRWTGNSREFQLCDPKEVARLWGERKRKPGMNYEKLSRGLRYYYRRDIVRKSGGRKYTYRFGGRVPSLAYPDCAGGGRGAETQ
# Procedure, shortened: as §1
# ELF3 = target: T5, ELF3 (Homo sapiens, UniProt P78545 1-371); conditions: protein: recombinant; tags: N-terminal GST; dsDNA, one strand shown
# T5 sequence: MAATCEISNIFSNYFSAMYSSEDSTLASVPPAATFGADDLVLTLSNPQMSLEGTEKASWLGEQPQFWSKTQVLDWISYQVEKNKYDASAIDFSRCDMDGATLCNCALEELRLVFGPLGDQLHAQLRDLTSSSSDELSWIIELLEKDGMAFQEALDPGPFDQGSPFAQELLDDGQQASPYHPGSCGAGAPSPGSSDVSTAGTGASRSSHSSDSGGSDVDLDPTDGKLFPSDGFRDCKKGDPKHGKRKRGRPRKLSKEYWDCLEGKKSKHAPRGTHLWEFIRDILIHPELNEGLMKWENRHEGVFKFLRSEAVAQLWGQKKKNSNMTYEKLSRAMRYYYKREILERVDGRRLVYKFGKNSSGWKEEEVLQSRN
# Procedure, shortened: as §1
# CRX = CRX (Homo sapiens, UniProt O43186 1-299); conditions: protein: recombinant; tags: N-terminal GST; dsDNA, one strand shown
# Sequence of CRX (O43186 whole entry): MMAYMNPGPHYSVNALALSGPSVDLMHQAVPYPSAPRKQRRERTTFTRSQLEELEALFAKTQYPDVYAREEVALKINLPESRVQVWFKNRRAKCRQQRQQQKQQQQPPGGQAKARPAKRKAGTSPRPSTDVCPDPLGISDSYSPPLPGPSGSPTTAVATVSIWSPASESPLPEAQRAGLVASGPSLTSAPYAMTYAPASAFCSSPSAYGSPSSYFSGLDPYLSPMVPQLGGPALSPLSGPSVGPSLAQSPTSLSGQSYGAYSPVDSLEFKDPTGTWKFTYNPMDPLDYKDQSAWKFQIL
# Procedure, shortened: as §1
# ETV1 = ETV1 (Homo sapiens, UniProt P50549 1-477); conditions: protein: recombinant; tags: N-terminal GST; dsDNA, one strand shown
# Sequence of ETV1 (P50549 whole entry): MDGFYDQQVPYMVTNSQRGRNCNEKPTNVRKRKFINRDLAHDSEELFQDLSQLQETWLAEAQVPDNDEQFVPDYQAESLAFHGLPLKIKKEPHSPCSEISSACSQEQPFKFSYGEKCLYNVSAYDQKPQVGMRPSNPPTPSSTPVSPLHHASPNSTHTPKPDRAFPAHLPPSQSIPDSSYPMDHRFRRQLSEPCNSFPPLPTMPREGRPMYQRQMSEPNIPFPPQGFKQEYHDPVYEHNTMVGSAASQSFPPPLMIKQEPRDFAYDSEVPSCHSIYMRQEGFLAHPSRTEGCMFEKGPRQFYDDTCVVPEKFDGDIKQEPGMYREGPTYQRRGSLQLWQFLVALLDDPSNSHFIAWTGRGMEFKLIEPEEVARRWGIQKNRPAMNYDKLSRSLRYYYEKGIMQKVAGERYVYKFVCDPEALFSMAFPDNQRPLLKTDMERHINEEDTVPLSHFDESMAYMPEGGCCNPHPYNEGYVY
# Procedure, shortened: as §1
# ERF = target: T6, ERF (Homo sapiens, UniProt P50548 1-548); conditions: protein: recombinant; tags: N-terminal GST; dsDNA, one strand shown
# T6 sequence: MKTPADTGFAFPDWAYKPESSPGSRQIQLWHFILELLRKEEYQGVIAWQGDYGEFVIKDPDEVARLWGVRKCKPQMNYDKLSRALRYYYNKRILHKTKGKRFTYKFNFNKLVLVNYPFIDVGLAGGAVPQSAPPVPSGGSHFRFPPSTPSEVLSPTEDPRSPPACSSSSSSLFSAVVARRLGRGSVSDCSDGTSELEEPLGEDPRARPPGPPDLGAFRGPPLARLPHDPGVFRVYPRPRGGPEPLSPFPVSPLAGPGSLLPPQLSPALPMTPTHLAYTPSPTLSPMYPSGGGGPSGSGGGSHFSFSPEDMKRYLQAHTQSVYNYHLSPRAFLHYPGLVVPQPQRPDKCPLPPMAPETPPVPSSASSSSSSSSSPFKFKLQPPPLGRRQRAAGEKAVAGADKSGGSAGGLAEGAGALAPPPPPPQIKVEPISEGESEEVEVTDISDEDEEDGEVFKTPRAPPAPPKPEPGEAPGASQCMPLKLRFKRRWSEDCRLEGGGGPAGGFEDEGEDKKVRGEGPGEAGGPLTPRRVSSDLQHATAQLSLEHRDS
# Procedure, shortened: as §1
# ETV3L = target: T7, ETV3L (Homo sapiens, UniProt Q6ZN32 1-361); conditions: protein: recombinant; tags: N-terminal GST; dsDNA, one strand shown
# T7 sequence: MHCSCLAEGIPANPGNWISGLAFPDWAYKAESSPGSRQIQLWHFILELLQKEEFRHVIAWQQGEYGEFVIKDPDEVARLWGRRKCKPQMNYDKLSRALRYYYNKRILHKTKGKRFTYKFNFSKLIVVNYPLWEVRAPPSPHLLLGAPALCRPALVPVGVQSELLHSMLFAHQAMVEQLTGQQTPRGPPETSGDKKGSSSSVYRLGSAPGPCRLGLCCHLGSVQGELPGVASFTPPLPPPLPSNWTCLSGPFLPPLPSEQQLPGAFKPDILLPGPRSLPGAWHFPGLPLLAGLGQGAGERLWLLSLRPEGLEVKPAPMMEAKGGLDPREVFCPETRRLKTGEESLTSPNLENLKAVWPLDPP
# Procedure, shortened: as §1
# ETS2 = target: T8, ETS2 (Homo sapiens, UniProt P15036 1-469); conditions: protein: recombinant; tags: N-terminal GST; dsDNA, one strand shown
# T8 sequence: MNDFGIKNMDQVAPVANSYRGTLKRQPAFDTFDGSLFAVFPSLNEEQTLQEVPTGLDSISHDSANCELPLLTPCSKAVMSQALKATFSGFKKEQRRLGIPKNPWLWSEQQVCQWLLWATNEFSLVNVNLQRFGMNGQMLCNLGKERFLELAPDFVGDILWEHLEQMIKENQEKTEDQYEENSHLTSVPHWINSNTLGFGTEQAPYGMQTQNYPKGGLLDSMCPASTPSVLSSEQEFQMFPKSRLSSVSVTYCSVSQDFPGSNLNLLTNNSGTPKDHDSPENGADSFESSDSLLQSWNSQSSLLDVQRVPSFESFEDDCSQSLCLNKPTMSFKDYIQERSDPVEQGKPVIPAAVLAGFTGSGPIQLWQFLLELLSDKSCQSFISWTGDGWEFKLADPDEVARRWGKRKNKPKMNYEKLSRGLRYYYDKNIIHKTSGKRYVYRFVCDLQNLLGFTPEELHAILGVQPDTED
# Procedure, shortened: as §1
# SPDEF = target: T9, SPDEF (Homo sapiens, UniProt O95238 1-335); conditions: protein: recombinant; tags: N-terminal GST; dsDNA, one strand shown
# T9 sequence: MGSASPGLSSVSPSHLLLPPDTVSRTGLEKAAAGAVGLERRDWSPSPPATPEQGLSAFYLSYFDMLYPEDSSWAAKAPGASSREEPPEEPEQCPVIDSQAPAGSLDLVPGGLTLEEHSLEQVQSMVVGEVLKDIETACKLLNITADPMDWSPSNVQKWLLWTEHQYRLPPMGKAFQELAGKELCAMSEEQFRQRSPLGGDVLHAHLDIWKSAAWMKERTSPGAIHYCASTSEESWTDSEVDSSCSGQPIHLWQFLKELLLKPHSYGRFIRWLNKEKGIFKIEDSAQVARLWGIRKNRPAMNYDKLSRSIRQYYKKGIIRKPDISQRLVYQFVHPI
# Procedure, shortened: as §1
# ETV7 = target: T10, ETV7 (Homo sapiens, UniProt Q9Y603 1-341); conditions: protein: recombinant; tags: N-terminal GST; dsDNA, one strand shown
# T10 sequence: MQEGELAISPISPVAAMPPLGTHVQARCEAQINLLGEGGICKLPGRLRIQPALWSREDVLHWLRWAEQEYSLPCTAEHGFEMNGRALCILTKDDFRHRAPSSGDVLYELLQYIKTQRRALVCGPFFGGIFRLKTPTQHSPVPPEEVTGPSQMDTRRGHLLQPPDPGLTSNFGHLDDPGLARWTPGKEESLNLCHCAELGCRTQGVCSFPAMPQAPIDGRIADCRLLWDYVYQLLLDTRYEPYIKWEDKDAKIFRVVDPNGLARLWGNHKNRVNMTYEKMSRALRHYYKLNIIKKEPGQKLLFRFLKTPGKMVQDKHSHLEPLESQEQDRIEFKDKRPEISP
# Procedure, shortened: as §1
# ELF5 = target: T11, ELF5 (Homo sapiens, UniProt Q9UKW6-2 1-255); conditions: protein: recombinant; tags: N-terminal GST; dsDNA, one strand shown
# T11 sequence: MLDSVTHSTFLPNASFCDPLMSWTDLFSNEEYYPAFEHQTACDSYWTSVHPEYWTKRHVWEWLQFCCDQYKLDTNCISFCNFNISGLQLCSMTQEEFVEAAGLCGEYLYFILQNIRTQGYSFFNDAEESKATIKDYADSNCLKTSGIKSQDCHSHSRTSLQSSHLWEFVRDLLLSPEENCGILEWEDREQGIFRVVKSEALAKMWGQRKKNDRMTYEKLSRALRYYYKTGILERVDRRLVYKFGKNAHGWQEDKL
# Procedure, shortened: as §1
# ETV3 = target: T12, ETV3 (Homo sapiens, UniProt P41162-2 1-143); conditions: protein: recombinant; tags: N-terminal GST; dsDNA, one strand shown
# T12 sequence: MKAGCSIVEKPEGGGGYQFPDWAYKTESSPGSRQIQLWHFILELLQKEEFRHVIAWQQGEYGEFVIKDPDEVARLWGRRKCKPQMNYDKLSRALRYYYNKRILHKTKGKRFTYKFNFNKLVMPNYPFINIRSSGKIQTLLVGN
# Procedure, shortened: as §1
# ETV6 = ETV6 (Homo sapiens, UniProt P41212 1-452); conditions: protein: recombinant; tags: N-terminal GST; dsDNA, one strand shown
# Sequence of ETV6 (P41212 whole entry): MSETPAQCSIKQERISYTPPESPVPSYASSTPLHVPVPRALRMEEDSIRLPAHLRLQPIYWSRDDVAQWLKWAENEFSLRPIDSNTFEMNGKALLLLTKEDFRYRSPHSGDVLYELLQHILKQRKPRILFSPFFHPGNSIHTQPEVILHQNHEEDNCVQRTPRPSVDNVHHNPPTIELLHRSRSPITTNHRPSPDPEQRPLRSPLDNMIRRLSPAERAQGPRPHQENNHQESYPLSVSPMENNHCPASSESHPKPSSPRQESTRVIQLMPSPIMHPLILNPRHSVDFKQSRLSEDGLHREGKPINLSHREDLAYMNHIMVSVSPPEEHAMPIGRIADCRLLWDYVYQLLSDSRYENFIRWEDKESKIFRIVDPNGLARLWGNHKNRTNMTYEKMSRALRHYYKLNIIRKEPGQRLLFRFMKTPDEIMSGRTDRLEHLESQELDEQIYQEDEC
# Procedure, shortened: as §1
sequence,measurement,setting,value
TTGGGG,binding signal,FEV,"1.17 fold enrichment (6-mer frequency, TF over GST control)"
same,binding signal,ETV5,"1.24 fold enrichment (6-mer frequency, TF over GST control)"
same,binding signal,HSF1,"1.11 fold enrichment (6-mer frequency, TF over GST control)"
same,binding signal,SPIC,"1.21 fold enrichment (6-mer frequency, TF over GST control)"
same,binding signal,ELF4,"1.24 fold enrichment (6-mer frequency, TF over GST control)"
same,binding signal,ELK4,"1.34 fold enrichment (6-mer frequency, TF over GST control)"
same,binding signal,ETV2,"1.17 fold enrichment (6-mer frequency, TF over GST control)"
same,binding signal,ELF3,"1.24 fold enrichment (6-mer frequency, TF over GST control)"
same,binding signal,CRX,"1.23 fold enrichment (6-mer frequency, TF over GST control)"
same,binding signal,ETV1,"1.38 fold enrichment (6-mer frequency, TF over GST control)"
same,binding signal,ERF,"1.39 fold enrichment (6-mer frequency, TF over GST control)"
same,binding signal,ETV3L,"1.3 fold enrichment (6-mer frequency, TF over GST control)"
same,binding signal,ETS2,"1.25 fold enrichment (6-mer frequency, TF over GST control)"
same,binding signal,SPDEF,"1.17 fold enrichment (6-mer frequency, TF over GST control)"
same,binding signal,ETV7,"1.12 fold enrichment (6-mer frequency, TF over GST control)"
same,binding signal,ELF5,"1.14 fold enrichment (6-mer frequency, TF over GST control)"
same,binding signal,ETV3,"1.13 fold enrichment (6-mer frequency, TF over GST control)"
same,binding signal,ETV6,"1.26 fold enrichment (6-mer frequency, TF over GST control)"
